We go through 21 molecules from PubChem BioAssay (NCI).

The structures appear in SMILES notation. The panel holds about 79,000 compounds, 15% with a hit somewhere; the sample as a whole holds those more often. A number with no mark means an inactive call. Activity calls are given as the source filed them. Rule as the data show it: active = growth inhibition above about 70%; inactive = the rest.

Assay [1] in a line: NCI Yeast Anticancer Drug Screen. Data for the rad50 strain (AID 155).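 Also: 0% = growth of vehicle-only cultures of the same strain.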 The settings on record: S. cerevisiae rad50 strain growth inhibition, hits give high values; at 50.0 µM unless noted. Summed up:
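Yeast carrying a defined DNA repair defect were exposed to test compounds, and growth was compared with vehicle-treated controls to give percent inhibition.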

Assay [2] is described as follows: NCI Yeast Anticancer Drug Screen. Data for the mec2-1 strain (AID 157). The settings on record: S. cerevisiae mec2-1 strain, hits give high values; at 50.0 µM unless noted. Summed up: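 Growth inhibition is read against vehicle-treated controls after compound exposure of the mec2-1 yeast strain, which is defective in DNA damage repair or cell cycle control.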
The nature of assay [3]: NCI Yeast Anticancer Drug Screen. Data for the sgs1 mgt1 strain (AID 161).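 Also: 0% = growth of cultures given vehicle only.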 The settings on record: S. cerevisiae sgs1 mgt1 strain, hits give high values; at 50.0 µM unless noted. Summed up:
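Percent growth inhibition was derived by comparing compound-exposed mutant yeast with vehicle-exposed cultures. The strain carries alterations in DNA damage repair.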

The nature of assay [4]: NCI Yeast Anticancer Drug Screen. Data for the cln2 rad14 strain (AID 165).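 Also: 0% = growth equal to vehicle treated cultures.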 The settings on record: S. cerevisiae cln2 rad14 strain, hits give high values; at 50.0 µM unless noted. Summed up: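 Growth inhibition, relative to vehicle-treated controls, is the read-out. The test organism is a yeast strain with defined genetic alterations, cln2 rad14.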
The nature of assay [5]: NCI Yeast Anticancer Drug Screen. Data for the bub3 strain (AID 167). To be noted: S. cerevisiae bub3 mutant strain, hits give high values; at 50.0 µM unless noted. In a few lines: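 Compounds were applied to a genetically altered yeast strain carrying a cell-cycle control defect. Growth inhibition was scored against vehicle-treated controls.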
Assay [6] is described as follows: NCI Yeast Anticancer Drug Screen. Data for the mlh1 rad18 strain (AID 175). The settings on record: S. cerevisiae mlh1 rad18 strain growth inhibition, hits give high values; at 50.0 µM unless noted. In a few lines:
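Cells of a genetically altered yeast strain, deficient in DNA damage repair, were treated with compound. Their growth was then compared with that of vehicle-treated cultures to give inhibition.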

Turning to `CN(C)C(=S)/N=c1\ssc(=S)n1Cc1cccnc1`, the growth inhibition in assay [1] was -20.6%; in assay [2], -14.4%; in assay [3], 5.5%; in assay [4] it was 22.9%; in assay [5] it was -13.7%; in assay [6], -62.8%.

With `O=c1cc(Cl)c(=O)n(-c2ccccc2)[nH]1`, the growth inhibition is 3.5% in assay [1]; -4.75% in assay [2]; -3.25% in assay [3]; -14.6% in assay [4]; 0.9% in assay [5]; 2.7% in assay [6].

Consider `Nn1nnc2ccccc21`, for which the growth inhibition in assay [1] is 26.8%; in assay [2], 24.8%; in assay [3], 16.3%; in assay [4], 33%; in assay [5] it was 7.1%; in assay [6] it was 32.1%.

Consider `COc1ccc(-c2cc(=O)c3c(O)c(OC)c(O)cc3o2)cc1O`, for which the growth inhibition in assay [1] was 24.8%; in assay [2], 14.9%; in assay [3], 37.5%; in assay [4], 22.9%; in assay [5], 37.5%; in assay [6] it was 17.1%.

In the case of `C/C(=N\NC(=S)Nc1ccccc1)[C@H]1C2CCC(C2)C1C/C=C\CCCC(=O)O` (stereo partly specified), the growth inhibition in assay [1] was 26.1%; in assay [2], 17.3%; in assay [3], 25.9%; in assay [4] it was 48.1%; in assay [5], 37.5%; in assay [6], 13.4%.

Take `CCCCOC(=O)c1cccc(C)c1`: the growth inhibition is -3% in assay [1]; 4.4% in assay [2]; -4.35% in assay [3]; -38.1% in assay [4]; 2.6% in assay [5]; -0.9% in assay [6].

Turning to `CN(C)C=Nc1ccc2c3c(cccc13)-c1ccccc1-2`, the growth inhibition is -2.9% in assay [1]; -24.1% in assay [2]; 47.5% in assay [3]; -0.35% in assay [4]; 51.1% in assay [5]; 41% in assay [6].

Take `C1=C(Nc2ccccc2)C(=Nc2ccccc2)C=C(Nc2ccccc2)C1=Nc1ccccc1`: the growth inhibition in assay [1] was -17.2%; in assay [2] it was -4.25%; in assay [3], -3.1%; in assay [4], 7.1%; in assay [5] it was 1.65%; in assay [6], 5.4%.

As for `Cn1ncc2c(NC(C)(C)CC(C)(C)C)ncnc21`, the growth inhibition was 21.1% in assay [1]; 7.95% in assay [2]; 1.05% in assay [3]; 1.55% in assay [4]; 45.4% in assay [5]; 16.8% in assay [6].

As to `Cc1cc(C(c2ccccc2)n2c3ccccc3c3ccccc32)cc(C)c1O` (stereo unspecified), the growth inhibition in assay [1] is 6.5%; in assay [2], 11.3%; in assay [3], 8.45%; in assay [4] it was 0.25%; in assay [5] it was -7.55%; in assay [6], 16.4%.

As for `O=C(O)/C(Cc1cn[nH]n1)=N\O`, the growth inhibition is -20.3% in assay [1]; -29.9% in assay [2]; -51.7% in assay [3]; -77% in assay [4]; -39.4% in assay [5]; -32% in assay [6].

Take `CC(=O)C12C[C@](C#N)(N3CCCCCC3)C1C=Cc1ccccc12` (stereo partly specified): the growth inhibition is -56% in assay [1]; -29.6% in assay [2]; -46.1% in assay [3]; -51.5% in assay [4]; -21.5% in assay [5]; -56.4% in assay [6].

Turning to `NC(=O)C(=CN1C(=O)CC(=O)NC1=S)C(N)=O`, the growth inhibition in assay [1] is -29.8%; in assay [2], -34%; in assay [3], -11.6%; in assay [4], -13.8%; in assay [5], -26.6%; in assay [6], 13.5%.

On to `O=C(NCN1CCOCC1)NC(=O)NCN1CCOCC1`, for which the growth inhibition in assay [1] was -10.6%; in assay [2], 7.4%; in assay [3] it was -7.6%; in assay [4], -3.9%; in assay [5], 12.2%; in assay [6] it was -3.95%.

As to `COc1nc2nccnc2c(=O)n1C`, the growth inhibition was -18.2% in assay [1]; -4.65% in assay [2]; -16.5% in assay [3]; 14.4% in assay [4]; -7.55% in assay [5]; -3.3% in assay [6].

Turning to `CC1C(c2ccccc2)OCCN1C(N)=S` (stereo unspecified), the growth inhibition in assay [1] was 21.9%; in assay [2], 1%; in assay [3], 52.4%; in assay [4], 17.9%; in assay [5] it was 24.1%; in assay [6], 23.3%.

Regarding `O=[N+]([O-])c1ccn(Cc2ccccc2)c1`, the growth inhibition was -6.25% in assay [1]; 2.95% in assay [2]; 5.65% in assay [3]; -41.5% in assay [4]; -14.2% in assay [5]; 9.5% in assay [6].

As for `CCOc1cc2c(cc1C(C)c1ccc(OC)c(C)c1)OCO2` (stereo unspecified), the growth inhibition is 11.1% in assay [1]; 5.6% in assay [2]; -2.3% in assay [3]; 74% (active) in assay [4]; 26.2% in assay [5]; 5.7% in assay [6].

With `CCc1ccc(NS(=O)(=O)c2ccc(OC)cc2)cc1`, the growth inhibition in assay [1] was 37.9%; in assay [2], 63.5%; in assay [3] it was 80.2% (active); in assay [4] it was 25.9%; in assay [5] it was 43.4%; in assay [6], 75.7% (active).

With `COc1cc(OC)c2c(c1)OC(c1cccnc1)C(c1ccccc1)C2=O` (stereo unspecified), the growth inhibition was -5.2% in assay [1]; -57.9% in assay [2]; -5% in assay [3]; -27.7% in assay [4]; 12.5% in assay [5]; 3.9% in assay [6].

Take `C=CCOCn1cnc2c(N)ncnc21`: the growth inhibition in assay [1] is -35.9%; in assay [2], -59.9%; in assay [3], -24.1%; in assay [4] it was -0.6%; in assay [5], -11.3%; in assay [6], -36%.
